The list is not random: actives were taken first. Their share in the collection is about 6.2%.
S2 tox: reduces viability in counter-screen for ATXN expression inhibitors; Potency, µM (titrated, usually from 56.7 µM), most hits filed as cytotoxic; S2 cells (HEK-293 line with an ATXN2-luciferase reporter) viability, CellTiter-Fluor protease fluorescence, 24 h; AID 651635; actives 0.49% (n = 400,000); further: nearly all actives have a fitted effect of over 40% in size
HT1080NT lethal: kills 2HG-producing HT-1080-NT fibrosarcoma cells. HT-1080-NT fibrosarcoma viability, CellTiter-Glo ATP luminescence, 48 h. Potency, µM (highest dose often 46.1 µM), for the others: at the top dose activity, negative = less viability, actives largely listed as cytotoxic. actives 1.6% (n = 360,000). AID 686970;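 further: NT is the 2HG producing partner of a matched IDH1 knockdown line; 0% = DMSO-treated cells and -100% = media-only wells without cells; nearly all actives have a fitted effect of over 55% in size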
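HT-1080-NT; 750 cells/well; 5% FBS RPMI; 48 h compound, 37 degrees C; CellTiter-Glo luminescence; curve fitting and curve-class assignment.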
KB-3-1 cytotox: KB-3-1 parental cell cytotoxicity | KB-3-1 viability, CellTiter-Glo ATP luminescence, 72 h | Potency, µM (series often up to 46.1 µM), actives largely listed as cytotoxic | actives 1.4% (n = 400,000) | AID 1347075; further: on the % scale 0 is the no-effect control and ±100 the full control effect; nearly all actives have a fitted effect of over 60% in size
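Screening of KB-3-1 cells (DMEM, 10% FBS, phenol-red free) ran from lowest to highest compound concentration; after 72 h at 37 °C viability was read luminescently and curves fitted.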
ATXN2 expr inh: inhibitors of ATXN2 expression; HEK-293 ATXN2-luciferase reporter, luminescence, 24 h; Potency, µM (doses to about 57 µM), without a hit: at the top dose activity change, negative = inhibition, hits mostly inhibitors; AID 1745845; actives 0.72% (n = 360,000); further: on the % scale 0 is the no-effect control and ±100 the full control effect; nearly all actives have a fitted effect of over 55% in size
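ATXN2-luciferase reporter cells (luciferase flanked by upstream and downstream ATXN2 gene portions) were treated 24 h at 37 °C with compounds at up to 57 uM. SteadyGlo luminescence gave expression; GF-AFC fluorescence gave viability.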
HT1080 IDH1KD tx: kills HT-1080 cells with IDH1 knockdown. HT-1080 IDH1 knockdown viability, ATP luminescence, 48 h. Potency, µM (titrated, usually from 46.1 µM), without a hit: top-dose activity, negative = toxicity, most hits filed as cytotoxic. actives 2% (n = 360,000);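 further: 0% = DMSO wells and -100% = cell-free medium wells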
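% activity derives from luminescence (CellTiter-Glo), normalised to DMSO and no-cell wells. HT-1080-IDH1KD cells, 750/well, had 48 h compound exposure at 37 °C.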
KB-V1 cytotox: KB-V1 MDR subline cytotoxicity; AID 1347076; Potency, µM (titrated, usually from 46.1 µM), hits mostly cytotoxic; actives 3.4% (n = 400,000); KB-V1 MDR cells viability, CellTiter-Glo, 72 h; further: on the % scale 0 is the no-effect control and ±100 the full control effect; nearly all actives have a fitted effect of over 60% in size
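Cytotoxicity toward P-gp-expressing KB-V1 cells was determined as loss of CellTiter-Glo luminescence after 72 h at 37 degrees C. Compounds were tested in quantitative HTS format across a concentration range, with curves fitted to normalized data.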
* = called active by the depositor; i = inactive; ? = inconclusive; nt = not tested or not shown; ! = not confirmed by another sample; [ ] = dose if it differs, or a comment. The call rests on the fitted dose curve; in most records, active means well fitted curve in the direction sought with a large enough effect; inconclusive means small, poorly fitted or top-dose-only effect, or another doubt; inactive means no such curve, though single readings can be large; an effect the other way counts as inactive or inconclusive. Potency means the concentration at half of the fitted maximal effect.

SMILES	S2 tox	HT1080NT lethal	KB-3-1 cytotox	ATXN2 expr inh	HT1080 IDH1KD tx	KB-V1 cytotox
COc1ccc(C2NC(=S)NC(C)=C2C(=O)Nc2ccccn2)cc1OC (centres undefined)	i	3%	i	4%	13%	i
CC(C)c1c(C(=O)Nc2ccccc2)c(-c2ccccc2)c(-c2ccc(F)cc2)n1CC[C@H](O)C[C@@H](O)CC(=O)O	nt	nt	nt	19%	nt	nt
O=C(NC(=S)N1CCN(c2nc(-c3ccccc3)cs2)CC1)c1cccnc1	i	-7%	i	-10%	-5%	21µM*
Cc1ccc[n+](CC(=O)/C=C2\N(C)c3ccccc3C2(C)C)c1	i	-18%	7.3µM*	-23%	?	?
COc1ccc(C)cc1S(=O)(=O)N1CCN(c2cccc(Cl)c2)CC1	i	nt	i	-24%	nt	i
O=C(N/N=C/c1cccc(F)c1)NC1CCCCC1	i	9%	i	14%	2%	i
Cc1ccc2c(CNCc3ccccc3)cc(=O)oc2c1	i	5.2µM*	5.2µM*	?	8.2µM*	3.7µM*
O=C(C1CCCN(c2ncnc3c2nc2n3CCCCC2)C1)N1CCN(c2ccc(Cl)cc2)CC1 (centres undefined)	?	?	16µM*	?	?	i
Cc1ccc2nc(N(CCCN(C)C)C(=O)CS(=O)(=O)c3ccccc3)sc2c1	i	-8%	i	-4%	-5%	i
COc1cccc(OC)c1OCCCc1c(C)n[nH]c1C	i	2%	i	-1%	1%	18µM*
COc1ccc(Cn2c(=O)[nH]c3cc(C(=O)N4CCN(Cc5ccccc5)CC4)ccc3c2=O)cc1	i	-29%	?	-14%	?	21µM*
O=C(Nc1ccc(Cl)c(S(=O)(=O)N2CCOCC2)c1)c1ccc(OCC2CCCO2)cc1 (centres undefined)	nt	18µM*	?	?	26µM*	i
N#CCSc1nnc(COc2ccccc2)n1-c1ccccc1	i	15%	i	-2%	5%	23µM*
CSc1ncccc1C(=O)NCC1Cc2cc(-c3cnccn3)cc(Cl)c2O1 (centres undefined)	i	nt	nt	nt	nt	nt
CCN(CC)CCNc1ncnc2c1sc1nc(N3CCOCC3)c3c(c12)CCCC3	i	2%	15µM*	-5%	10%	?
COc1ccc(CC(=O)N/N=C/c2cc(Br)cs2)cc1OC	i	-1%	i	nt	3%	?
CC(=O)Nc1nc2ccc(S(=O)(=O)N3CCCC3)cc2s1	i	5%	i	-15%	9%	i
COc1ccc(-c2cc(C(F)(F)F)n3nc(C(=O)N4CCCCC4)cc3n2)cc1	i	-3%	i	-20%	-1%	?
CCc1nnc(NC(=O)CSc2nnc(-c3ccccc3O)o2)s1	i	-2%	i	9%	?	?
COc1cc(-c2cnc3ccccc3c2)cc2c1OCCN(S(=O)(=O)C[C@]13CC[C@H](CC1=O)C3(C)C)C2	i	nt	nt	nt	nt	nt
CCSC1=N/C(=C\c2ccccc2)C(=O)N1c1ccc(OC)cc1	i	26%	i	-2%	11%	i
Cc1cccc(Nc2nc(N)c([N+](=O)[O-])c(N3CCC(C)CC3)n2)c1	i	?	?	-6%	?	?
O=C(COCc1cc(-c2cccs2)on1)NCc1ccccc1Cl	nt	nt	i	nt	nt	i
O=C(c1cc2c(c(-c3cccc(-c4ccncc4)c3)n1)[C@@H](CCO)N(C(=O)c1ccc3c(c1)OCO3)C2)N1CCOCC1	i	-13%	i	11%	7%	i
Cc1ccc(-n2c3nc(=O)[nH]c(=O)c-3cc3c(C)nn(-c4ccccc4)c32)cc1C	i	nt	i	5%	nt	i
SMILES	S2 tox	HT1080NT lethal	KB-3-1 cytotox	ATXN2 expr inh	HT1080 IDH1KD tx	KB-V1 cytotox
Cc1cccc(N(C)C(=O)c2cc3cc4ccc(C)cc4nc3o2)c1	i	?	?	36%	13µM*	12µM*
CCn1c(Cl)c(C=O)s/c1=N\S(=O)(=O)c1ccccc1	14µM*	13µM*	?	13µM*	8.2µM*	?
O=C(Nc1ccccc1N1CCCC1)C1CCN(S(=O)(=O)c2ccc(F)cc2)CC1	i	1%	?	4%	0%	8.2µM*
CC(C)C[C@H](NC(=O)[C@@H](COC(C)(C)C)NC(=O)[C@H](Cc1ccc(O)cc1)NC(=O)[C@H](CO)NC(=O)[C@H](Cc1c[nH]c2ccccc12)NC(=O)[C@H](Cc1cnc[nH]1)NC(=O)[C@@H]1CCC(=O)N1)C(=O)N[C@@H](CCCN=C(N)N)C(=O)N1CCC[C@H]1C(=O)NNC(N)=O	i	nt	nt	nt	nt	nt
CCOc1ccc2c(c1)[N+](C)(C)C(C)(C)C=C2C	i	-14%	8.2µM*	-5%	-6%	i
Clc1ccc(OCCCNCc2ccccc2)c(Br)c1	nt	?	i	?	?	21µM*
CCOc1ccc(C(=O)c2cn(CC(=O)Nc3cc(OC)cc(OC)c3)c3ccc(F)cc3c2=O)cc1	i	nt	i	4%	nt	i
CCCNC(=S)N1CCN(c2nc(-c3ccc(C)cc3)cs2)CC1	i	-24%	i	?	-16%	?
N#C/C(=C\c1c(Oc2ccc(F)cc2)nc2ccccn2c1=O)c1nc2ccccc2s1	i	nt	i	10%	nt	i
O=C(c1cnccn1)N1CCc2c([nH]c3ccccc23)C1c1cccc(Cl)c1 (centres undefined)	i	-14%	?	-17%	-24%	23µM*
O=C(NCc1cccn1Cc1ccccc1)Nc1ccc(Br)cc1F	?	nt	i	-29%	nt	i
